# Experimental data taken from PubChem BioAssay (Tox21).
# Where “and” joins values, the source holds several entries; their conditions need not be identical. Equal entries are not always repeated. A number with no mark means an inactive call. Inconclusive results are not listed. Entries that show only a call come without a potency. Calls of active or inactive are those of the source. Unless noted, calls follow the shape of the full dose curve.
# Assays:
# [1] = qHTS assay for small molecule activators of the heat shock response signaling pathway (AID 743210; active = well fitted activation curve with a large enough effect in the signal ratio in the repeat runs, with a control signal flat, not every such curve was filed as active; the % refers to the signal ratio; also: series mostly up to about 63 µM)
# Method in brief: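 HSE-bla HeLa cells (beta-lactamase reporter under heat shock response elements) were exposed to compounds for 5 h at 37 C, then loaded with LiveBLAzer B/G FRET substrate for 2.5 h at room temperature before fluorescence reading.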
# [2] = Caspase-3/7 induction in HepG2 cells by small molecules, qHTS assay (AID 1346978; active = well fitted curve in the direction sought with a large enough effect in the repeat runs; an effect the other way counts as inactive or inconclusive; also: nearly all actives have a fitted effect of over 15% in size)
# Method in brief: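 Wild-type HepG2 cells (2,000/well) were settled 5 h at 37 C, 5% CO2, then exposed to compounds in DMSO for 17 h. Caspase-3/7 activity was read by luminescence 30 min after adding Caspase-Glo 3/7 reagent at room temperature.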
# [3] = target: Acetylcholinesterase (Homo sapiens) (UniProt P22303); test: Acetylcholinesterase (AChE) small molecule antagonists: colormetric cell-based qHTS assay (AID 1347395); also: nearly all actives have a fitted effect of over 30% in size; also: potency is read from the fitted curve at half-maximal effect
# Method in brief: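 Colorimetric readout: DTNB quantifies thiocholine from acetylthiocholine hydrolysed by endogenous AChE of SH-SY5Y cells (2,000/well, plated overnight). Compound pretreatment 30 min, substrate incubation 90 min, both 37 C.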
# [4] = target: Acetylcholinesterase (Homo sapiens) (UniProt P22303); test: Acetylcholinesterase (AChE) small molecule antagonists: enzyme-based qHTS assay with human liver microsomes (AID 1347399); conditions: Potency: qHTS inhibition; outcome: qHTS inhibition; also: nearly all actives have a fitted effect of over 60% in size
# Method in brief: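 Recombinant human AChE (50 mU/mL in the enzyme mix) and human liver microsomes (0.25 mg/mL final) were preincubated with compound and NADPH (0.25 mg/mL final) for 30 min at 37 C. Acetylthiocholine/DTNB was then added; thiocholine was read colorimetrically after 10 min at room temperature.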
# [5] = target: Acetylcholinesterase (Homo sapiens) (UniProt P22303); test: Acetylcholinesterase (AChE) small molecule antagonists: enzyme-based qHTS assay (AID 1347397); conditions: Potency: AChE enzyme activity inhibition; outcome: AChE enzyme activity inhibition; also: nearly all actives have a fitted effect of over 55% in size
# Method in brief: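 Recombinant human AChE, dispensed at 50 mU/mL, was preincubated with Tox21 10K compounds or DMSO vehicle for 30 min at room temperature. DTNB plus acetylthiocholine was then added, and thiocholine was measured colorimetrically after a further 10 min.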
# [6] = target: Acetylcholinesterase (Homo sapiens) (UniProt P22303); test: Acetylcholinesterase (AChE) small molecule antagonists: fluorescence cell-based qHTS assay (AID 1347398); conditions: Potency: AChE activity; outcome: AChE activity; also: nearly all actives have a fitted effect of over 50% in size
# Method in brief: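 Human SH-SY5Y cells were plated overnight at 37 C, exposed to compound for 30 min at 37 C, 5% CO2, then given acetylthiocholine plus Thiolite Green for 40 min at room temperature; thiocholine fluorescence (Ex/Em 490/520 nm) reports endogenous AChE activity.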
# [7] = target: Glucocorticoid receptor (Homo sapiens) (UniProt P04150); test: qHTS assay to identify small molecule agonists of the glucocorticoid receptor (GR) signaling pathway (AID 720691; active = well fitted activation curve with a large enough effect in the signal ratio in the repeat runs, not every such curve was filed as active; the % refers to the signal ratio)
# Method in brief: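 Fluorescence intensity from LiveBLAzer B/G FRET substrate (2 h, room temperature) reports beta-lactamase expression driven by the glucocorticoid response element in GR-bla HeLa cells after 18 h compound exposure at 37 C.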
# [8] = target: Androgen receptor (Homo sapiens) (UniProt P10275); test: qHTS assay to identify small molecule agonists of the androgen receptor (AR) signaling pathway (AID 743036; active = well fitted activation curve with a large enough effect in the signal ratio in the repeat runs, with a control signal flat, not every such curve was filed as active; the % refers to the signal ratio)
# Method in brief: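 Activation was read as beta-lactamase FRET signal from LiveBLAzer B/G substrate, added for 2 h at room temperature. Before that, GeneBLAzer AR-UAS-bla GripTite (HEK293) cells had 16 h compound exposure at 37C.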
# [9] = target: Androgen receptor (Homo sapiens) (UniProt P10275); test: qHTS assay to identify small molecule agonists of the androgen receptor (AR) signaling pathway using the MDA cell line (AID 743040; active = well fitted curve in the direction sought with a large enough effect in the repeat runs; an effect the other way counts as inactive or inconclusive; also: nearly all actives have a fitted effect of over 20% in size)
# Method in brief: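 MDA-kb2 breast carcinoma cells stably carrying an MMTV-driven luciferase reporter (AR- and GR-responsive) were seeded and held 5 h at 37C, 0% CO2, then exposed to compounds in DMSO for 16 h. Luminescence was read 30 min after ONE-Glo addition.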
# [10] = target: Androgen receptor (Homo sapiens) (UniProt P10275); test: qHTS assay to identify small molecule antagonists of the androgen receptor (AR) signaling pathway using the MDA cell line (AID 743042; active = well fitted curve in the direction sought with a large enough effect in the repeat runs; an effect the other way counts as inactive or inconclusive; also: nearly all actives have a fitted effect of over 55% in size)
# Method in brief: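 MDA-kb2 cells (human breast carcinoma, stably carrying an MMTV-luciferase reporter responsive to AR and GR) were plated at 3,000 cells/well and preincubated 5 hr at 37C, then given compound plus R1881 agonist for 16 h. ONE-Glo luminescence was read.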
# [11] = target: Nuclear receptor subfamily 1 group I member 2 (Rattus norvegicus) (UniProt Q9R1A7); test: Rat pregnane X receptor (rPXR) activation by small molecules, qHTS assay (AID 1346983; active = well fitted curve in the direction sought with a large enough effect in the repeat runs; an effect the other way counts as inactive or inconclusive; also: nearly all actives have a fitted effect of over 20% in size); conditions: rPXR luciferase reporter cells, One-Glo luminescence, 24 h; max activation: hits give high values
# Method in brief: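 Cell-based rPXR luciferase reporter assay, 2,000 cells per well, rested 5hr at 37 C before compound addition in DMSO, then 24 hr at 37 C. One-Glo reagent was added and luminescence read after 30 min at room temperature.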
# [12] = target: Nuclear receptor subfamily 1 group I member 2 (Homo sapiens) (UniProt O75469); test: CYP3A4 induction through human pregnane X receptor (PXR) by small molecules, qHTS assay (AID 1346984; active = well fitted curve in the direction sought with a large enough effect in the repeat runs; an effect the other way counts as inactive or inconclusive; also: nearly all actives have a fitted effect of over 40% in size; also: potency is read from the fitted curve at half-maximal effect)
# Method in brief: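 Luminescence readout: luciferase signal after One-Glo (30 min, room temperature), following 3 h at 37C with 3uM final Luciferin-IPA P450 substrate. Cells were DPX-2 (HepG2, PXR/CYP3A4-luc co-transfected) dosed for 24 h.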
# [13] = target: Nuclear receptor subfamily 1 group I member 2 (Homo sapiens) (UniProt O75469); test: Human pregnane X receptor (PXR) activation by small molecules, qHTS assay (AID 1346985; active = well fitted curve in the direction sought with a large enough effect in the repeat runs; an effect the other way counts as inactive or inconclusive; also: nearly all actives have a fitted effect of over 40% in size; also: potency is read from the fitted curve at half-maximal effect)
# Method in brief: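 DPX-2 cells (HepG2 co-transfected with a PXR response element and a CYP3A4-promoter luciferase construct) were seeded at 2,000 per well, rested 5 hr at 37C, then exposed to DMSO-dissolved compounds for 24 hr. Activation was read as luciferase luminescence.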
# Glucocorticoid receptor (Homo sapiens), sequence (P04150 whole entry, looked up): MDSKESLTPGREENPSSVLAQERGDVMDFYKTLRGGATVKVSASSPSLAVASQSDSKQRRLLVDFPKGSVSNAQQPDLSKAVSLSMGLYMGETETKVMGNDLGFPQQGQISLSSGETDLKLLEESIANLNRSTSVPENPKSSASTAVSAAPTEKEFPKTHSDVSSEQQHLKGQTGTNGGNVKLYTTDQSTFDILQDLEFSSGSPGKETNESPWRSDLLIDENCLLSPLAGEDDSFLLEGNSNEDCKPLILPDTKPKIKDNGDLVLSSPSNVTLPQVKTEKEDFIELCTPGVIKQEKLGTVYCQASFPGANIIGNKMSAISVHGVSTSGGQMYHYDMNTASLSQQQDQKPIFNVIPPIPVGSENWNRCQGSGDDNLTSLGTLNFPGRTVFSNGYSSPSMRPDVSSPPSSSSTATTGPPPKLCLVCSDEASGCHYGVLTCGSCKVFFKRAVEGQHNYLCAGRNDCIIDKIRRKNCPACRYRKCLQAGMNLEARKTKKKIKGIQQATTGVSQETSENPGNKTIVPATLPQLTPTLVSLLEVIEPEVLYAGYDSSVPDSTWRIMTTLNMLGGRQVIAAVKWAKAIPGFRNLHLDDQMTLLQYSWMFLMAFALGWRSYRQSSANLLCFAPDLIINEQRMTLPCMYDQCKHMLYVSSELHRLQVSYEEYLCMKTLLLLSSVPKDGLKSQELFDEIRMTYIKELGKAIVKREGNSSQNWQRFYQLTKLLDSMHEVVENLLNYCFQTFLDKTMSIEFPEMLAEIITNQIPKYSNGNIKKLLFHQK
# Acetylcholinesterase (Homo sapiens), sequence (P22303 whole entry, looked up): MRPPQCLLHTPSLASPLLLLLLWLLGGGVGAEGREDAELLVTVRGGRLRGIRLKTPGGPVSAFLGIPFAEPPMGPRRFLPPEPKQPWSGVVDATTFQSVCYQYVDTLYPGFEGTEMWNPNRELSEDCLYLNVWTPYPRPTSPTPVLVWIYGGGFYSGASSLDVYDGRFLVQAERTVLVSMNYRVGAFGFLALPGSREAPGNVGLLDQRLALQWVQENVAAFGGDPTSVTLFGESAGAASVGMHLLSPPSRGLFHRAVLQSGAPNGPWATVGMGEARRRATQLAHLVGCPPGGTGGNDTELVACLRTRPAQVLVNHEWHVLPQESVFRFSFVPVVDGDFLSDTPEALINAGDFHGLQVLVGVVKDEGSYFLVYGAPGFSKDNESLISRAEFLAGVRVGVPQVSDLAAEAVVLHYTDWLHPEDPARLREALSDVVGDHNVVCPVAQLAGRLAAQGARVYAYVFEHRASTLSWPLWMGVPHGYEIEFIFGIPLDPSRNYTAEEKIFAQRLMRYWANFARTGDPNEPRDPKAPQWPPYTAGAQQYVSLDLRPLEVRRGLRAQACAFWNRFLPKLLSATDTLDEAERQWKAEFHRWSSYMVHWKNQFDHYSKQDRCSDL
# Androgen receptor (Homo sapiens), sequence (P10275 whole entry, looked up): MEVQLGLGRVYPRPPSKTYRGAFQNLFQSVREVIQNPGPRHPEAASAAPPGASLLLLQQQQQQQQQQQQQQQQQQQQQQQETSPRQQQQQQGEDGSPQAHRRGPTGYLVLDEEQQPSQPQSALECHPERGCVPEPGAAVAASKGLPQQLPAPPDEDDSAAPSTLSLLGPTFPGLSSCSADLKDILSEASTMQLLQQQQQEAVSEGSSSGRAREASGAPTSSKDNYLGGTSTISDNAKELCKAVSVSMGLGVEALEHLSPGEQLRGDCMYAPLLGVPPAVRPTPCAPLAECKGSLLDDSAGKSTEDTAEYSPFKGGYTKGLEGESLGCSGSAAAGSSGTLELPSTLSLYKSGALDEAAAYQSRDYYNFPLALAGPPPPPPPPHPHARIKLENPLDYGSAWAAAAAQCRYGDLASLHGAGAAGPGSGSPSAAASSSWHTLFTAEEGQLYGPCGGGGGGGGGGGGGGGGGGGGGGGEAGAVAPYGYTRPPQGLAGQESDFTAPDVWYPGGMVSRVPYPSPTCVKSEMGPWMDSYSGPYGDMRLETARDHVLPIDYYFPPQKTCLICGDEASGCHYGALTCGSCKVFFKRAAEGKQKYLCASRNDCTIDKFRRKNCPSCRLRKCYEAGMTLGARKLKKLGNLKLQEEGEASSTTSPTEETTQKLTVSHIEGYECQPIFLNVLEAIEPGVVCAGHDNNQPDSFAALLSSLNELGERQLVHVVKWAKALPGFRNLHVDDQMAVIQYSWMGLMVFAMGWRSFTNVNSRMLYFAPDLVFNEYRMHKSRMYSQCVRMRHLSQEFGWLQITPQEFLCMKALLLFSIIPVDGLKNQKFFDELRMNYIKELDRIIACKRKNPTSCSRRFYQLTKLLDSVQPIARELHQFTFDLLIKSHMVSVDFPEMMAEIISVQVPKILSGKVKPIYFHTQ
# Nuclear receptor subfamily 1 group I member 2 (Rattus norvegicus), sequence (Q9R1A7 whole entry, looked up): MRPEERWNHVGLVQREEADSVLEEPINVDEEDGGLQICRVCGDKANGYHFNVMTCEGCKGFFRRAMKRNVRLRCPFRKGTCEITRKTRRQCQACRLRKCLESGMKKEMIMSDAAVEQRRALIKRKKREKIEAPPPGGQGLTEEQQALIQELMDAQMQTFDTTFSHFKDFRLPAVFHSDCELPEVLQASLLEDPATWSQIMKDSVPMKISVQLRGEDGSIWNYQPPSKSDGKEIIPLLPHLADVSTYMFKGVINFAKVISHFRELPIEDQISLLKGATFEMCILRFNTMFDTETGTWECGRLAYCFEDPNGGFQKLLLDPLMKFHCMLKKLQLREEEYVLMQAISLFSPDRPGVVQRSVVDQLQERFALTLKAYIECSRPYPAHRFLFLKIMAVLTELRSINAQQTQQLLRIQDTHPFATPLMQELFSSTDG
compound,measurement,setting,value
C[N+](C)(C)CCCCCCCCCC[N+](C)(C)C,Potency,[1],inactive
same,Potency,[2],inactive
same,Potency,[3],15.5 µM (active)
same,Potency,[4],inactive
Clc1cc(Cl)c(Cl)cc1Cl,Potency,[2],inactive
same,Potency,[3],inactive
same,Potency,[5],inactive
same,Potency,[6],inactive
same,Potency,[4],inactive
C[C@@H](N)C(=O)c1ccccc1,Potency,[7],inactive
same,Potency,[8],inactive
same,Potency,[9],inactive
same,Potency,[10],inactive
COc1ccc(C)cc1N,Potency,[2],inactive
same,Potency,[3],inactive
same,Potency,[5],inactive
same,Potency,[6],inactive
same,Potency,[4],inactive
Clc1ccc(Cl)c(Cl)c1Cl,Potency,[2],inactive
same,Potency,[3],inactive
same,Potency,[5],inactive
same,Potency,[6],inactive
same,Potency,[4],inactive
CC(=O)OC(C)=O,Potency,[1],inactive
same,Potency,[2],inactive
same,Potency,[3],inactive
same,Potency,[5],inactive
same,Potency,[6],inactive
same,Potency,[4],inactive
COc1ccc(OC)c([C@@H](O)[C@H](C)N)c1,Potency,[7],inactive
same,Potency,[9],inactive
same,Potency,[10],inactive
same,max activation,[11],-3.61%
same,Potency,[12],inactive
same,Potency,[13],inactive
c1ccc2c(c1)ccc1ncccc12,Potency,[2],inactive
same,Potency,[3],inactive
same,Potency,[5],inactive
same,Potency,[6],inactive
same,Potency,[4],inactive
Oc1ccc2c3c1O[C@H]1[C@@H](O)CC[C@@]4(O)[C@@H](C2)N(CC2CCC2)CC[C@]314,Potency,[7],inactive
same,Potency,[10],inactive
same,max activation,[11],-0.605%
same,Potency,[13],inactive
C[N+]1([O-])[C@@H]2CC(OC(=O)[C@H](CO)c3ccccc3)C[C@H]1[C@@H]1O[C@@H]12 (some centres undefined),Potency,[9],inactive
same,Potency,[10],inactive
same,max activation,[11],6.47% and -0.453%
same,Potency,[12],inactive
same,Potency,[13],inactive
CC1=C(C(=O)O)N2C(=O)[C@@H](NC(=O)[C@H](N)c3ccccc3)[C@H]2SC1,Potency,[3],inactive
same,Potency,[5],inactive
F/C(COc1ccc2c(c1)[nH]c1ccccc12)=C1/CN2CCC1CC2,Potency,[7],inactive
same,Potency,[12],inactive
same,Potency,[13],22.4 µM (active)
C[C@]12CC[C@H]3[C@@H](CCC4=C(O)C(=O)CC[C@@H]43)[C@@H]1CC[C@@H]2OC(=O)CCC1CCCC1,Potency,[7],inactive
same,Potency,[12],inactive
same,Potency,[13],inactive
CCN(CC)CCO[C@H]1CC[C@@]2(C)C(=CC[C@@H]3[C@@H]2CC[C@]2(C)C(=O)CC[C@@H]32)C1,max activation,[11],3.39%
same,Potency,[12],7.94 µM (active)
CCOC(=O)CC(C(C)=O)C(C)=O,Potency,[3],inactive
same,Potency,[5],inactive
CS(=O)(=O)c1ccc([C@@H](O)[C@@H](CF)NC(=O)C(Cl)Cl)cc1,Potency,[3],inactive
same,Potency,[5],inactive
O[C@H]1[C@H]2[C@H](O)CCCN2C[C@H]1O,Potency,[7],inactive
same,max activation,[11],-2.82%
same,Potency,[12],inactive
same,Potency,[13],inactive
CCON=O,max activation,[11],-2.18%
same,Potency,[12],inactive
same,Potency,[13],inactive
CN1CCN(C2=Nc3cc(Cl)ccc3Nc3ccccc32)CC1,Potency,[3],inactive
same,Potency,[5],inactive
COc1ccc2c3c1O[C@H]1[C@@H](O)C=C[C@H]4[C@@H](C2)NCC[C@@]341,Potency,[7],inactive
same,Potency,[12],inactive
same,Potency,[13],inactive
O=c1[nH]cc(N(CCCl)CCCl)c(=O)[nH]1,Potency,[7],inactive
same,max activation,[11],-3.28%
same,Potency,[12],inactive
same,Potency,[13],inactive
